The values below come from PubChem BioAssay (EPA / NIEHS).

The structures appear in SMILES notation. Inconclusive results are not listed. Active and inactive are the calls of the source. How the source made its calls, unless noted: active means hit-call score of the fitted dose curve at least 0.9, where 1 is the maximum; inactive means score below 0.9.

For assay [1], the target named is Retinoic acid receptor RXR-alpha (Homo sapiens) (UniProt P19793). The experiment in a line: ATG_RXRa_TRANS: Attagene TRANS-FACTORIAL HepG2 Assay for human Retinoid X Receptor alpha (RXRa) (AID 2283012; active means hit-call score of the fitted dose curve at least 0.9, where 1 is the maximum). A digest of the protocol: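 Read-out: fluorescent reporter-transcript fragments quantified by capillary electrophoresis after RT-PCR. Transiently transfected HepG2 cells carrying GAL4-UAS reporters and NR-GAL4 chimeras were exposed to chemical for 24 h; activity scored as increase over DMSO.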
Sequence of Retinoic acid receptor RXR-alpha (Homo sapiens) (P19793 whole entry, looked up, the tested form may be a part): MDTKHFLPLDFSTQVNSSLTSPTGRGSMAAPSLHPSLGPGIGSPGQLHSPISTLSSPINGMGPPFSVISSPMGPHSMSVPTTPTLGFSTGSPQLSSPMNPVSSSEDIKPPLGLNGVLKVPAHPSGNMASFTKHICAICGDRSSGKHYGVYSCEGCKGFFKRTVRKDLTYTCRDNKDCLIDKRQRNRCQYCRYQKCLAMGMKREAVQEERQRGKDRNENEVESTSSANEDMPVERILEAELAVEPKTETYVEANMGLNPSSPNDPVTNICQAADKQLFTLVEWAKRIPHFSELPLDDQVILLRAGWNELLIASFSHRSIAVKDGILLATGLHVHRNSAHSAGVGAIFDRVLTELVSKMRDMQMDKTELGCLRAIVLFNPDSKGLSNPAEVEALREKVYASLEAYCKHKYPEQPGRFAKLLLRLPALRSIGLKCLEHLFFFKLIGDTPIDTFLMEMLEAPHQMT

Assay [2] addresses human Retinoid X Receptor beta (RXRb), RXRB (gene 6257) (UniProt P28702). The experiment in a line: ATG_RXRb_TRANS: Attagene TRANS-FACTORIAL HepG2 Assay for human Retinoid X Receptor beta (RXRb) (AID 2283013; active means hit-call score of the fitted dose curve at least 0.9, where 1 is the maximum). The essentials:
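Read-out: reporter mRNA induction via RT-PCR plus capillary electrophoresis fluorescence, analysed as signal increase relative to DMSO. Cells were human HepG2, transiently transfected with GAL4-UAS reporter constructs and chimeric receptor-Gal4 fusions, dosed for 24 h.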

Read-out in assay [3]: E-selectin (Homo sapiens) (UniProt P16581)
Briefly: BSK_3C_Eselectin: BioMAP Diversity Plus: 3C Assay for Eselectin Biomarker Activity (AID 2283015).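 On outcome: cell surface E-selectin protein quantified by ELISA 24 h after dosing.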 To be noted: primary human endothelial cells (HUVEC); actives raise or lower the signal. A digest of the protocol: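 Endpoint derived by bidirectional fitting against DMSO vehicle; signal is ELISA-detected E-selectin from primary HUVEC at 24 h post-dosing, with parallel SRB staining (0.1% SRB, 560 nm) flagging cytotoxicity.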

Read-out in assay [4]: Interleukin-1 alpha (IL1a), IL1A (gene 3552)
Briefly: BSK_BE3C_IL1a: BioMAP Diversity Plus: BE3C Assay for Interleukin-1 alpha (IL1a) Biomarker Activity (AID 2283016). To be noted: primary human bronchial epithelial cells; actives raise or lower the signal. The essentials:
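ELISA read-out of IL-1a from human lung bronchial epithelial primary cells, 24 h post-dose. Gain or loss of signal fitted relative to DMSO negative control.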

Read-out in assay [5]: Monocyte Chemoattractant Protein-1 (MCP1), CCL2 (gene 6347)
Briefly: BSK_3C_MCP1: BioMAP Diversity Plus: 3C Assay for Monocyte Chemoattractant Protein-1 (MCP1) Biomarker Activity (AID 2283017). The following applies: primary human endothelial cells (HUVEC); actives raise or lower the signal. The essentials: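 Using human vascular primary endothelium, researchers measured MCP-1 by ELISA 24 h after treatment, with DMSO serving as negative control for bidirectional fitting.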

Read-out in assay [6]: Monocyte Chemoattractant Protein-1 (MCP1), CCL2 (gene 6347)
Briefly: BSK_4H_MCP1: BioMAP Diversity Plus: 4H Assay for Monocyte Chemoattractant Protein-1 (MCP1) Biomarker Activity (AID 2283018). To be noted: primary human endothelial cells (HUVEC); actives raise or lower the signal. A digest of the protocol: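 HUVEC primary cells, 24 h post-dose, MCP-1 by ELISA. Gain or loss of signal fitted bidirectionally vs DMSO baseline. Cytotoxicity: SRB stain (0.1% after 10% TCA fixation), read 560 nm, parallel cultures.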

Read-out in assay [7]: Human Leukocyte Antigen - DR isotype (HLADR), HLA-DRA (gene 3122)
The experiment in a line: BSK_3C_HLADR: BioMAP Diversity Plus: 3C Assay for Human Leukocyte Antigen - DR isotype (HLADR) Biomarker Activity (AID 2283019).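 On outcome: ELISA of cell-surface HLA-DR on HUVEC 24 h after dosing.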 The following applies: primary human endothelial cells (HUVEC); actives raise or lower the signal. A digest of the protocol: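 Compound added to primary HUVEC cultures, 24 h incubation, then HLA-DR determined by ELISA; endpoint derived by bidirectional fitting relative to DMSO negative control.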

Read-out in assay [8]: Monokine induced gamma interferon (MIG), CXCL9 (gene 4283)
Briefly: BSK_3C_MIG: BioMAP Diversity Plus: 3C Assay for Monokine induced gamma interferon (MIG) Biomarker Activity (AID 2283021).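 On AC50: MIG protein level measured by immunoassay in the treated endothelial cultures.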 The following applies: primary human endothelial cells (HUVEC); actives raise or lower the signal. A digest of the protocol: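 HUVEC, 3C system; 24 h chemical exposure; MIG by ELISA; bidirectional fit vs DMSO baseline.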

In assay [9] the target is human Vitamin D Receptor (VDR), VDR (gene 7421) (UniProt P11473). The experiment in a line: ATG_VDR_TRANS: Attagene TRANS-FACTORIAL HepG2 Assay for human Vitamin D Receptor (VDR) (AID 2283022; active means hit-call score of the fitted dose curve at least 0.9, where 1 is the maximum). The essentials:
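Multiplexed TRANS reporter in HepG2; 24 h treatment; reporter mRNA by RT-PCR plus capillary electrophoresis; upregulation scored relative to DMSO.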

Assay [10] can be described thus: BSK_3C_SRB: Viability Assessment in the BioMAP Diversity Plus: 3C Assay (AID 2283023).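 Further: cells read 24 h after compound dosing; fitted both ways against DMSO so a hit may be signal rise or drop.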 The following applies: primary human endothelial cells (HUVEC). The essentials:
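Overt cytotoxicity is gauged in parallel confluent HUVEC cultures by SRB total-protein staining at the time of biomarker measurement, 24 h after dosing. Gain or loss of signal is fitted versus DMSO.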

Read-out in assay [11]: Matrix Metallopeptidase 1 (MMP1), MMP1 (gene 4312)
The experiment in a line: BSK_BE3C_MMP1: BioMAP Diversity Plus: BE3C Assay for Matrix Metallopeptidase 1 (MMP1) Biomarker Activity (AID 2283024). To be noted: primary human bronchial epithelial cells; actives raise or lower the signal. A digest of the protocol:
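ELISA read-out of MMP1 in human lung bronchial epithelial primary cultures, 24 h post-dose; bidirectional curve fit vs DMSO baseline, gain or loss of signal scored.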

Assay [12] in a line: BSK_3C_Vis: BioMAP Diversity Plus: 3C Assay for Morphology Visualization (AID 2283025).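 Further: fitted both ways so gain or loss versus DMSO counts.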 To be noted: primary human endothelial cells (HUVEC). The essentials: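 HUVEC, 3C system; light microscopy of morphology at 24 h post-dose. Bidirectional fit vs DMSO baseline. Secondary readout, background-control function.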
Read-out in assay [13]: Pselectin, SELP (gene 6403)
The experiment in a line: BSK_4H_Pselectin: BioMAP Diversity Plus: 4H Assay for Pselectin Biomarker Activity (AID 2283026). To be noted: primary human endothelial cells (HUVEC); actives raise or lower the signal. The essentials: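 HUVEC, 24 h chemical exposure; P-selectin read by ELISA. Bidirectional curve fit vs DMSO baseline; gain or loss of signal scored.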

The nature of assay [14]: BSK_4H_SRB: Viability Assessment in the BioMAP Diversity Plus: 4H Assay (AID 2283027).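 Further: cells exposed to compound for 24 h before staining.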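 On AC50: curves fitted both ways versus DMSO so AC50 may be loss or gain.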 To be noted: primary human endothelial cells (HUVEC). A digest of the protocol:
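Cytotoxicity readout: sulforhodamine B (0.1%) staining of total protein after 10% TCA fixation, measured at 560 nm in human umbilical vein endothelium at 24 h. DMSO set the baseline; fitting was bidirectional.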

A short description of assay [15]: BSK_BE3C_SRB: Viability Assessment in the BioMAP Diversity Plus: BE3C Assay (AID 2283028).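 Further: measured 24 h after chemical dosing.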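 On AC50: fitted both ways so AC50 may mark signal gain or loss versus DMSO.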 To be noted: primary human bronchial epithelial cells. A digest of the protocol: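 SRB total-protein staining (0.1%, after TCA fixation) of chemically dosed human bronchial epithelial primary cells at 24 h; DMSO serves as the negative control for bidirectional curve fitting.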

Read-out in assay [16]: Thrombomodulin, THBD (gene 7056)
Briefly: BSK_3C_Thrombomodulin: BioMAP Diversity Plus: 3C Assay for Thrombomodulin Biomarker Activity (AID 2283029). To be noted: primary human endothelial cells (HUVEC); actives raise or lower the signal. A digest of the protocol: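 HUVEC, 3C conditions; compound 24 h; thrombomodulin by ELISA; bidirectional curve fit vs DMSO baseline; parallel SRB total-protein staining for cytotoxicity.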

Read-out in assay [17]: Urokinase-type plasminogen activator receptor (uPAR), PLAUR (gene 5329)
Briefly: BSK_4H_uPAR: BioMAP Diversity Plus: 4H Assay for Urokinase-type plasminogen activator receptor (uPAR) Biomarker Activity (AID 2283030). To be noted: primary human endothelial cells (HUVEC); actives raise or lower the signal. The essentials:
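Endpoint derived via bidirectional curve fitting against DMSO baseline; readout was ELISA detection of uPAR on umbilical vein endothelial cells at 24 h post-treatment, with SRB-stained parallel cultures assessing cytotoxicity.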

Read-out in assay [18]: Vascular endothelial growth factor receptor 2 (Homo sapiens) (UniProt P35968)
The experiment in a line: BSK_4H_VEGFRII: BioMAP Diversity Plus: 4H Assay for Vascular endothelial growth factor receptor 2 (VEGFR2) Biomarker Activity (AID 2283031).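 On AC50: cell-surface VEGFR2 protein level quantified by ELISA.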 The following applies: primary human endothelial cells (HUVEC); actives raise or lower the signal. A digest of the protocol:
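In this multiplexed HUVEC system, biomarker ELISA was performed after 24 h chemical exposure. Parallel SRB staining (TCA fixation, 560 nm) tracked cytotoxicity; DMSO served as baseline.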

Assay [19] deals with human Thyroid Receptor alpha (THRa1), THRA (gene 7067) (UniProt P10827). The experiment in a line: ATG_THRa1_TRANS: Attagene TRANS-FACTORIAL HepG2 Assay for human Thyroid Receptor alpha (THRa1) (AID 2283014; active means hit-call score of the fitted dose curve at least 0.9, where 1 is the maximum). The essentials: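 Measured here is mRNA from a GAL4-UAS reporter in transfected HepG2 cells carrying a Gal4-fused receptor, 24 h post-dose. DMSO served as negative control and baseline.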
Sequence of human Thyroid Receptor alpha (THRa1), THRA (gene 7067) (P10827 whole entry, looked up, the tested form may be a part): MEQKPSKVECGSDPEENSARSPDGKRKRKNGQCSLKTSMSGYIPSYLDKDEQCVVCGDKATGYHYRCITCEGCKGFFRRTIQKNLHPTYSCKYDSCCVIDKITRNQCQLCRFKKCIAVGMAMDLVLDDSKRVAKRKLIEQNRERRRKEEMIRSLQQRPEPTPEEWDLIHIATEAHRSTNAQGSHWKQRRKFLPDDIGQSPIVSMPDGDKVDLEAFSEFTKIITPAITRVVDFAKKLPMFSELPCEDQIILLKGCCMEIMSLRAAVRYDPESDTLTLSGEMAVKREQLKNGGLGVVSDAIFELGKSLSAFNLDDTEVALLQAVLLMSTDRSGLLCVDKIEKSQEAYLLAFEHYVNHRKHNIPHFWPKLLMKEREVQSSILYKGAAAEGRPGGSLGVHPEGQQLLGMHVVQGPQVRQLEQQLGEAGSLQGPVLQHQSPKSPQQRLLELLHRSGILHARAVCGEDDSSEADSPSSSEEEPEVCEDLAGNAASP

Read-out in assay [20]: Interleukin-8 (IL8), CXCL8 (gene 3576)
The experiment in a line: BSK_3C_IL8: BioMAP Diversity Plus: 3C Assay for Interleukin-8 (IL8) Biomarker Activity (AID 2283020). The following applies: primary human endothelial cells (HUVEC); actives raise or lower the signal. The essentials:
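HUVEC, 3C stimulation; 24 h compound exposure; IL-8 read by ELISA; gain or loss of signal fitted relative to DMSO control.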

Sequence of human Retinoid X Receptor beta (RXRb), RXRB (gene 6257) (P28702 whole entry, looked up, the tested form may be a part): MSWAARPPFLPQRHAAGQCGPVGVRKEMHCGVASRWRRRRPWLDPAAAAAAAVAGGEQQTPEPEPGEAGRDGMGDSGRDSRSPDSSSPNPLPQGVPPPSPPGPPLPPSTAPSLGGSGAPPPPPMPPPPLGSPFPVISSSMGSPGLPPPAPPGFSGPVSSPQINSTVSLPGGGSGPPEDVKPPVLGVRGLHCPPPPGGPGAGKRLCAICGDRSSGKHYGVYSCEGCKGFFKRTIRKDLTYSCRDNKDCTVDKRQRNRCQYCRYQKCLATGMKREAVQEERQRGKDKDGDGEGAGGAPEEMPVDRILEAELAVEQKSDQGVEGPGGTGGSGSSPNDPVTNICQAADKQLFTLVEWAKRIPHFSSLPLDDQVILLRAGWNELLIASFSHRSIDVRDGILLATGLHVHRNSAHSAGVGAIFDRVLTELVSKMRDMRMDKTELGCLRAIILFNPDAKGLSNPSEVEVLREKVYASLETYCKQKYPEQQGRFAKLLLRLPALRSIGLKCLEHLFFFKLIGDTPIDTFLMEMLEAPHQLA
Sequence of human Vitamin D Receptor (VDR), VDR (gene 7421) (P11473 whole entry, looked up): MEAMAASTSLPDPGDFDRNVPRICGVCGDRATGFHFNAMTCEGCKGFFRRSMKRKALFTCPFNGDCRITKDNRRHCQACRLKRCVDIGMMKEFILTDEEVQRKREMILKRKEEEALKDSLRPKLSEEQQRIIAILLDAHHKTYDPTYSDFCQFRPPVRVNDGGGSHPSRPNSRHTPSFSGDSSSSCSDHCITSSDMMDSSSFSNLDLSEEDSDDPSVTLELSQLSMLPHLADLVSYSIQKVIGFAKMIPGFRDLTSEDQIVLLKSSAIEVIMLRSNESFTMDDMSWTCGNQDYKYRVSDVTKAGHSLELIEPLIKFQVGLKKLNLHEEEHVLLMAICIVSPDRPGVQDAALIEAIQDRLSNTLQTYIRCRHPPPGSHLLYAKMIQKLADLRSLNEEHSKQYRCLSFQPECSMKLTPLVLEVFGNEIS
Sequence of E-selectin (Homo sapiens) (P16581 whole entry, looked up): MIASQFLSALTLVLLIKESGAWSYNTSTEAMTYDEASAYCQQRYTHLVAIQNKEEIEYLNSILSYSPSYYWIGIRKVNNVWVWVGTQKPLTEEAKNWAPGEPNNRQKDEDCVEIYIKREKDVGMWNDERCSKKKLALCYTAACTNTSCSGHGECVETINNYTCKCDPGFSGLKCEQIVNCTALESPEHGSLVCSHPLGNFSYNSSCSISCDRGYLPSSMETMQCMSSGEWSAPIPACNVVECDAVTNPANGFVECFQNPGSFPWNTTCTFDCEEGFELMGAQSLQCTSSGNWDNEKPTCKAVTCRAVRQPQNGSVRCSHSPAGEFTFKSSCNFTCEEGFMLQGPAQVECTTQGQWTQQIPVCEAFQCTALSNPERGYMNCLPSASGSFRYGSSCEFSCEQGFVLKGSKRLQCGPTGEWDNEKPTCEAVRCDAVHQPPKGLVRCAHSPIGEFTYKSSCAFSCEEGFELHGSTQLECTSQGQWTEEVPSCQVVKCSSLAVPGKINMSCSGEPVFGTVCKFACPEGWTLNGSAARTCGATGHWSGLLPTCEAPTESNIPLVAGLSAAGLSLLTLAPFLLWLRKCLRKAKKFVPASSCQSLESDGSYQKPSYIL

Take `N[C@@H](Cc1cc(I)c(Oc2ccc(O)c(I)c2)c(I)c1)C(=O)O`: the molecule was classed as inactive in [1], in assay [2], in assay [3], in assay [4], in assay [5] and in assay [6]. For the same molecule, the result in assay [7], in assay [8], in assay [9], in assay [10], in assay [12] and in assay [13] was inactive. The outcome in assay [14], in assay [15], in assay [16], in assay [17] and in assay [18] was inactive. Also, the AC50 in [11] is 3.8 µM (active).

As to `S=C([S-])NCCNC(=S)[S-].[Mn+2]`, the call in assay [1], in [19], in assay [3], in [4], in [5] and in assay [6] was inactive. In addition, the result in [8], in assay [10], in assay [11], in [14], in assay [15] and in assay [16] was inactive. The result in [17] and in assay [18] was inactive. Moreover, the half-maximal activity concentration (AC50) in assay [7] is 29.7 µM (active); in assay [12] it was 39 µM (active); in assay [13] it was 27.8 µM (active).

Take `COC(=O)c1ccc(CNS(C)(=O)=O)cc1S(=O)(=O)NC(=O)Nc1nc(OC)cc(OC)n1`: the call in [2], in assay [19], in assay [3], in [4], in [5] and in assay [6] was inactive. The outcome in assay [7], in assay [20], in assay [8], in assay [9], in assay [10] and in assay [11] was inactive. For the same molecule, the result in [12], in assay [13], in assay [14], in [15], in [16] and in assay [17] was inactive. In addition, the result in [18] was inactive.

`CCCN(CCC)c1c([N+](=O)[O-])cc(C(F)(F)F)c(N)c1[N+](=O)[O-]`: the molecule was classed as inactive in [19] and in assay [11]. The concentration at half-maximal activity (AC50) in assay [3] is 14.9 µM (active); in assay [4] it was 31.3 µM (active); in assay [5], 29.4 µM (active); in assay [6] it was 29.7 µM (active); in [7] it was 18.4 µM (active); in assay [8], 31.7 µM (active). Moreover, the AC50 in assay [10] is 30.6 µM (active); in assay [12], 16.3 µM (active); in assay [13], 30.3 µM (active); in [14], 31.5 µM (active); in assay [15] it was 16.4 µM (active); in [16], 2.15 µM (active). The AC50 in [17] was 33.1 µM (active); in [18] it was 32.3 µM (active).

Turning to `c1ccc(Nc2ccccc2)cc1`, the result in assay [1], in [2], in [3], in assay [4], in [5] and in assay [6] was inactive. Moreover, the result in [8], in assay [9], in assay [10], in [11], in [12] and in assay [13] was inactive. The result in [14], in [15], in assay [16], in assay [17] and in [18] was inactive. Besides, the AC50 in [7] is 13.5 µM (active).

For the molecule `Oc1ccc(C(c2ccc(O)cc2)C(Cl)(Cl)Cl)cc1`, the result in [2], in [19] and in [9] was inactive. For the same molecule, the AC50 is 27.3 µM (active) in assay [3]; 31.5 µM (active) in assay [4]; 29.1 µM (active) in [5]; 14.6 µM (active) in assay [6]; 33.5 µM (active) in assay [7]; 15.5 µM (active) in assay [20]. Besides, the AC50 in assay [8] is 30.7 µM (active); in [10], 16.4 µM (active); in [11] it was 33.1 µM (active); in assay [12] it was 29.4 µM (active); in [13] it was 20 µM (active); in assay [14], 19.3 µM (active). In addition, the AC50 is 30.2 µM (active) in assay [15], 6.1 µM (active) in assay [16] and 31.4 µM (active) in assay [17].

Take `CC(C)(C)[C@@H](O)[C@@H](Cc1ccc(Cl)cc1)n1cncn1`: the result in [2], in assay [19], in assay [3], in assay [4], in assay [5] and in assay [6] was inactive. Further, the outcome in assay [8], in assay [10], in [11], in [13], in assay [14] and in [15] was inactive. The outcome in assay [16], in [17] and in assay [18] was inactive. Besides, the AC50 in assay [7] is 7.11 µM (active); in assay [12] it was 39 µM (active).

As a reminder, the AC50 is the concentration giving half of the maximal activity seen.
